# Data: PubChem BioAssay AID1159580 (chemical genetic matrix, 2015)
# “And” between values parts separate entries of the source, which are not always exact repeats. Equal entries are not always repeated. Out of some 5,500 compounds screened, about 2,000 (36%) were called active. Inconclusive results (about 18%) are left out. Cut-off read from the data, not from the text of the source: active = normalized growth mostly below about 0.91 (no sharp cut-off); inconclusive = no clear call, values can overlap the other calls; inactive = mostly above about 0.92. The list shows a part of the results.
# Test: chemical genetic growth profiling, strain panel (AID 1159580);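 note: tested at 20 µM; growth read once vehicle control cultures reached saturation at 30 °C; 1 = growth at the plate median or of vehicle wells; lower values mean less growth of the strain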
# Conditions: growth OD
structure (smiles),measurement,setting,value
COc1ccc2oc(-c3ccccc3)c(OC)c(=O)c2c1,normalized growth,"S. cerevisiae deletion strains, locus YAL013W, strain DEP1, stronger effect = lower value",0.903 (active)
same,normalized growth,"S. cerevisiae deletion strains, locus YBR021W, strain FUR4, stronger effect = lower value",0.925 (inactive)
same,normalized growth,"S. cerevisiae deletion strains, locus YBR229C, strain ROT2, stronger effect = lower value",0.929 (inactive)
same,normalized growth,"S. cerevisiae deletion strains, locus YCL029C, strain bik1, stronger effect = lower value",0.906 (active)
same,normalized growth,"S. cerevisiae deletion strains, locus YDL035C, strain GPR1, stronger effect = lower value",0.846 (active)
same,normalized growth,"S. cerevisiae deletion strains, locus YDL074C, strain BRE1, stronger effect = lower value",0.71 (active)
same,normalized growth,"S. cerevisiae deletion strains, locus YDL101C, strain DUN1, stronger effect = lower value",0.888 (active)
same,normalized growth,"S. cerevisiae deletion strains, locus YDL134C, strain PPH21, stronger effect = lower value",0.828 (active)
same,normalized growth,"S. cerevisiae deletion strains, locus YDL185W, strain tfp1, stronger effect = lower value",0.923 (inactive)
same,normalized growth,"S. cerevisiae deletion strains, locus YDL192W, strain arf1, stronger effect = lower value",0.858 (active)
same,normalized growth,"S. cerevisiae deletion strains, locus YDR101C, strain arx1, stronger effect = lower value",0.887 (active)
same,normalized growth,"S. cerevisiae deletion strains, locus YDR150W, strain NUM1, stronger effect = lower value",0.944 (inactive)
same,normalized growth,"S. cerevisiae deletion strains, locus YDR162C, strain NBP2, stronger effect = lower value",0.719 (active)
same,normalized growth,"S. cerevisiae deletion strains, locus YDR318W, strain mcm21, stronger effect = lower value",0.808 (active)
same,normalized growth,"S. cerevisiae deletion strains, locus YDR388W, stronger effect = lower value",0.892 (active)
same,normalized growth,"S. cerevisiae deletion strains, locus YDR502C, strain sam2, stronger effect = lower value",0.867 (active)
same,normalized growth,"S. cerevisiae deletion strains, locus YEL061C, strain CIN8, stronger effect = lower value",0.938 (inactive)
same,normalized growth,"S. cerevisiae deletion strains, locus YER110C, stronger effect = lower value",0.861 (active)
same,normalized growth,"S. cerevisiae deletion strains, locus YER155C, strain BEM2, stronger effect = lower value",0.926 (inactive)
same,normalized growth,"S. cerevisiae deletion strains, locus YER167W, strain BCK2, stronger effect = lower value",0.801 (active)
same,normalized growth,"S. cerevisiae deletion strains, locus YGL078C, strain dbp3, stronger effect = lower value",0.956 (inactive)
same,normalized growth,"S. cerevisiae deletion strains, locus YGL086W, strain mad1, stronger effect = lower value",0.882 (active)
same,normalized growth,"S. cerevisiae deletion strains, locus YGL248W, strain PDE1, stronger effect = lower value",0.814 (active)
same,normalized growth,"S. cerevisiae deletion strains, locus YGR078C, strain PAC10, stronger effect = lower value",0.748 (active)
same,normalized growth,"S. cerevisiae deletion strains, locus YGR135W, strain pre9, stronger effect = lower value",0.784 (active)
same,normalized growth,"S. cerevisiae deletion strains, locus YGR229C, strain SMI1, stronger effect = lower value",0.58 (active)
same,normalized growth,"S. cerevisiae deletion strains, locus YGR252W, strain gcn5, stronger effect = lower value",0.68 (active)
same,normalized growth,"S. cerevisiae deletion strains, locus YHR030C, strain SLT2, stronger effect = lower value",0.674 (active) and 0.934 (inactive)
same,normalized growth,"S. cerevisiae deletion strains, locus YHR079C, strain IRE1 (second series), stronger effect = lower value",0.828 (active)
same,normalized growth,"S. cerevisiae deletion strains, locus YHR079C, strain IRE1, stronger effect = lower value",0.926 (inactive)
same,normalized growth,"S. cerevisiae deletion strains, locus YHR094C, strain hxt1, stronger effect = lower value",0.936 (inactive)
same,normalized growth,"S. cerevisiae deletion strains, locus YHR129C, strain ARP1, stronger effect = lower value",0.874 (active)
same,normalized growth,"S. cerevisiae deletion strains, locus YHR200W, strain rpn10, stronger effect = lower value",0.897 (active)
same,normalized growth,"S. cerevisiae deletion strains, locus YIL066C, strain RNR3, stronger effect = lower value",0.882 (inactive)
same,normalized growth,"S. cerevisiae deletion strains, locus YIL073C, strain SPO22, stronger effect = lower value",0.803 (inactive)
same,normalized growth,"S. cerevisiae deletion strains, locus YIL125W, strain kgd1, stronger effect = lower value",0.956 (inactive)
same,normalized growth,"S. cerevisiae deletion strains, locus YIR030C, strain dcg1, stronger effect = lower value",0.879 (active)
same,normalized growth,"S. cerevisiae deletion strains, locus YJL095W, strain BCK1, stronger effect = lower value",0.426 (active) and 0.93 (inactive)
same,normalized growth,"S. cerevisiae deletion strains, locus YJL134W, strain LCB3, stronger effect = lower value",0.946 (inactive)
same,normalized growth,"S. cerevisiae deletion strains, locus YJL168C, strain set2, stronger effect = lower value",0.912 (active)
same,normalized growth,"S. cerevisiae deletion strains, locus YJL187C, strain SWE1 (second series), stronger effect = lower value",0.855 (active)
same,normalized growth,"S. cerevisiae deletion strains, locus YJR043C, strain POL32, stronger effect = lower value",0.863 (inactive)
same,normalized growth,"S. cerevisiae deletion strains, locus YJR066W, strain TOR1, stronger effect = lower value",0.867 (inactive)
same,normalized growth,"S. cerevisiae deletion strains, locus YJR075W, strain HOC1, stronger effect = lower value",0.844 (active)
same,normalized growth,"S. cerevisiae deletion strains, locus YKL009W, strain mrt4, stronger effect = lower value",0.877 (active)
same,normalized growth,"S. cerevisiae deletion strains, locus YKL068W, stronger effect = lower value",0.96 (inactive)
same,normalized growth,"S. cerevisiae deletion strains, locus YKL085W, strain MDH1 (second series), stronger effect = lower value",0.945 (inactive)
same,normalized growth,"S. cerevisiae deletion strains, locus YKL085W, strain MDH1, stronger effect = lower value",0.945 (inactive)
same,normalized growth,"S. cerevisiae deletion strains, locus YKL190W, strain CNB1, stronger effect = lower value",0.922 (inactive)
same,normalized growth,"S. cerevisiae deletion strains, locus YKR001C, strain vps1, stronger effect = lower value",0.764 (active)
same,normalized growth,"S. cerevisiae deletion strains, locus YLR039C, strain RIC1, stronger effect = lower value",0.778 (inactive)
same,normalized growth,"S. cerevisiae deletion strains, locus YLR058C, strain SHM2, stronger effect = lower value",0.88 (active)
same,normalized growth,"S. cerevisiae deletion strains, locus YLR102C, strain apc9, stronger effect = lower value",0.93 (inactive)
same,normalized growth,"S. cerevisiae deletion strains, locus YLR113W, strain HOG1, stronger effect = lower value",0.937 (inactive)
same,normalized growth,"S. cerevisiae deletion strains, locus YLR262C, strain YPT6, stronger effect = lower value",0.801 (inactive)
same,normalized growth,"S. cerevisiae deletion strains, locus YLR268W, strain sec22, stronger effect = lower value",0.807 (active)
same,normalized growth,"S. cerevisiae deletion strains, locus YLR330W, strain CHS5, stronger effect = lower value",0.899 (active)
same,normalized growth,"S. cerevisiae deletion strains, locus YLR342W, strain FKS1 (second series), stronger effect = lower value",0.69 (active)
same,normalized growth,"S. cerevisiae deletion strains, locus YLR371W, strain rom2, stronger effect = lower value",0.932 (inactive)
same,normalized growth,"S. cerevisiae deletion strains, locus YLR418C, strain cdc73, stronger effect = lower value",0.592 (active)
same,normalized growth,"S. cerevisiae deletion strains, locus YML016C, strain PPZ1, stronger effect = lower value",0.919 (active)
same,normalized growth,"S. cerevisiae deletion strains, locus YML032C, strain rad52, stronger effect = lower value",0.53 (active)
same,normalized growth,"S. cerevisiae deletion strains, locus YML124C, strain tub3, stronger effect = lower value",0.924 (active)
same,normalized growth,"S. cerevisiae deletion strains, locus YMR078C, strain ctf18, stronger effect = lower value",0.805 (active)
same,normalized growth,"S. cerevisiae deletion strains, locus YMR223W, strain ubp8, stronger effect = lower value",0.83 (active)
same,normalized growth,"S. cerevisiae deletion strains, locus YMR263W, strain SAP30, stronger effect = lower value",0.838 (active)
same,normalized growth,"S. cerevisiae deletion strains, locus YMR307W, strain GAS1, stronger effect = lower value",0.652 (inactive)
same,normalized growth,"S. cerevisiae deletion strains, locus YNL067W, strain RPL9B, stronger effect = lower value",0.837 (active)
same,normalized growth,"S. cerevisiae deletion strains, locus YNL128W, strain TEP1, stronger effect = lower value",0.942 (inactive)
same,normalized growth,"S. cerevisiae deletion strains, locus YNL153C, strain GIM3, stronger effect = lower value",0.891 (inactive)
same,normalized growth,"S. cerevisiae deletion strains, locus YNL183C, strain NPR1, stronger effect = lower value",0.88 (inactive)
same,normalized growth,"S. cerevisiae deletion strains, locus YNL233W, strain BNI4, stronger effect = lower value",0.78 (active)
same,normalized growth,"S. cerevisiae deletion strains, locus YNL250W, strain rad50, stronger effect = lower value",0.9 (inactive)
same,normalized growth,"S. cerevisiae deletion strains, locus YNL271C, strain bni1, stronger effect = lower value",0.916 (active)
same,normalized growth,"S. cerevisiae deletion strains, locus YNL298W, strain CLA4, stronger effect = lower value",0.884 (active)
same,normalized growth,"S. cerevisiae deletion strains, locus YNL307C, strain MCK1, stronger effect = lower value",0.29 (active)
same,normalized growth,"S. cerevisiae deletion strains, locus YNL322C, strain KRE1, stronger effect = lower value",0.947 (inactive)
same,normalized growth,"S. cerevisiae deletion strains, locus YNR052C, strain pop2, stronger effect = lower value",0.899 (active)
same,normalized growth,"S. cerevisiae deletion strains, locus YOL006C, strain TOP1, stronger effect = lower value",0.359 (active)
same,normalized growth,"S. cerevisiae deletion strains, locus YOL012C, strain htz1",0.77 (inactive)
same,normalized growth,"S. cerevisiae deletion strains, locus YOL147C, strain pex11, stronger effect = lower value",0.854 (active)
same,normalized growth,"S. cerevisiae deletion strains, locus YOR061W, strain CKA2, stronger effect = lower value",0.937 (inactive)
same,normalized growth,"S. cerevisiae deletion strains, locus YOR069W, strain VPS5, stronger effect = lower value",0.979 (inactive)
same,normalized growth,"S. cerevisiae deletion strains, locus YOR136W, strain idh2, stronger effect = lower value",0.922 (inactive)
same,normalized growth,"S. cerevisiae deletion strains, locus YOR144C, strain elg1, stronger effect = lower value",0.92 (active)
same,normalized growth,"S. cerevisiae deletion strains, locus YOR184W, strain ser1, stronger effect = lower value",0.684 (active)
same,normalized growth,"S. cerevisiae deletion strains, locus YOR231W, strain MKK1, stronger effect = lower value",0.918 (inactive)
same,normalized growth,"S. cerevisiae deletion strains, locus YOR316C, strain cot1, stronger effect = lower value",0.916 (active)
same,normalized growth,"S. cerevisiae deletion strains, locus YPL055C, strain LGE1, stronger effect = lower value",0.767 (inactive)
same,normalized growth,"S. cerevisiae deletion strains, locus YPL241C, strain CIN2, stronger effect = lower value",0.959 (inactive)
same,normalized growth,"S. cerevisiae deletion strains, locus YPL256C, strain CLN2, stronger effect = lower value",0.939 (inactive)
same,normalized growth,"S. cerevisiae deletion strains, locus YPR119W, strain clb2, stronger effect = lower value",0.919 (active)
same,normalized growth,"S. cerevisiae deletion strains, locus YPR141C, strain kar3, stronger effect = lower value",0.944 (inactive)
same,normalized growth,"S. cerevisiae deletion strains, locus YPR163C, strain tif3, stronger effect = lower value",0.634 (active)
same,normalized growth,"S. cerevisiae deletion strains, locus YPR167C, strain met16, stronger effect = lower value",0.916 (active)
same,normalized growth,"S. cerevisiae deletion strains, strain wtn01, stronger effect = lower value",0.832 (active)
same,normalized growth,"S. cerevisiae strains, strain wild type, stronger effect = lower value",0.895 (active)
